An excerpt weighted towards active compounds, which were near 7.5% of everything screened.
Rab9 prom act: Rab9 promoter activation. Huh7 Rab9 promoter-luciferase reporter, luminescence, 24 h. Potency, µM (doses to about 9.22 µM), for the others: at the highest dose activation, negative = inhibition, most hits filed as activators. hit rate 2.8% among 320,000; note: % of control where 0% means no effect; nearly all actives have a fitted effect of over 60% in size
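Measured in stably transfected Huh7 cells bearing a Rab9 promoter–luciferase construct: 24 h compound treatment at 37 °C, followed by luminescence detection.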
ELG1 genotox: induces genotoxicity in HEK293T cells with luciferase-tagged ELG1 | AID 504466 | hit rate 1.3% among 330,000 | Potency, µM (highest dose often 46 µM), for inactives: at the highest dose activity change, positive = activation, most hits filed as activators | HEK293T ELG1-luciferase reporter, luminescence, 16 h; note: % of control where 0% means no effect; nearly all actives have a fitted effect of over 60% in size
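Genotoxicity was scored as increased ELG1-luciferase reporter signal, measured by ONE-Glo luminescence (30 min, room temperature). Compound or vehicle exposure of the HEK293T reporter cells lasted 16 hr at 37°C.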
FLuc counter: counter-screen for miR-21 project: firefly luciferase inhibitors or activators; P08659; purified FLuc, Km substrates, luminescence inhibition; Potency, µM (titrated, usually from 57.5 µM), for the others: at the top dose activity change, negative = inhibition, most hits filed as inhibitors; hit rate 6.9% among 360,000;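 note: plate controls were vehicle for no effect and reference inhibitor for full effect; nearly all actives have a fitted effect of over 55% in size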
Target sequence (P08659 whole entry, looked up): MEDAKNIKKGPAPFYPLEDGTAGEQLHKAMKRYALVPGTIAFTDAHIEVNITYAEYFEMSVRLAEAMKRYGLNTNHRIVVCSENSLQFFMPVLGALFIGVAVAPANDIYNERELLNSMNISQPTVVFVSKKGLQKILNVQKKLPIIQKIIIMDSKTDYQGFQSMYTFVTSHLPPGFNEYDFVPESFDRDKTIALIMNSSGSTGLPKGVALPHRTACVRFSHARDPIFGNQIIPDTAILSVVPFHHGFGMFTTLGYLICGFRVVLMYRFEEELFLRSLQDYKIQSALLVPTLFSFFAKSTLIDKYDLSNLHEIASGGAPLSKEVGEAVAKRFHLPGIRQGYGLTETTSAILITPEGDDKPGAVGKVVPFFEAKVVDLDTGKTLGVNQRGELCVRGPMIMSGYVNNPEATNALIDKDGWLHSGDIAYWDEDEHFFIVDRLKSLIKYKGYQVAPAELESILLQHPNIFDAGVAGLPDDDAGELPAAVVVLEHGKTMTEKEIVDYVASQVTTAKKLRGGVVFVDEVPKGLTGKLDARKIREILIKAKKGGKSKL
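Purified P. pyralis luciferase (10nM final) with 10uM D-luciferin and 10uM ATP (Km levels) in 50mM Tris acetate pH 7.5, 10mM Mg acetate, 0.01% Tween-20, 0.05% BSA; qHTS 6-point titration, ~60 µM downward; luminescence read.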
KinaseGlo FLuc: counter-screen: inhibitors of Kinase-Glo firefly luciferase; hit rate 0.28% among 200,000; Q27757; AID 1379; Kinase-Glo luciferase, ATP luminescence, 8 min; Potency, µM (top dose mostly 38.3 µM), for inactives: at the top dose activity change, negative = inhibition, hits mostly inhibitors; note: % is set by controls: 0 for no effect and ±100 for the full control effect; nearly all actives have a fitted effect of over 60% in size
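Recombinant Kinase-Glo luciferase, 10 uM ATP (linear range), luciferin; imidazole pH 7.2 / KCl / MgCl2 / Tween / BSA buffer; 8 min RT; luminescence.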
NPC1 promoter act: activators of NPC1 promoter; Huh7 NPC1 promoter luciferase reporter, 24 h; Potency, µM (titrated, usually from 9.22 µM), without a hit: at the highest dose activation, actives largely listed as activators; hit rate 2.4% among 320,000; note: % of control where 0% means no effect; nearly all actives have a fitted effect of over 60% in size
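Luminescence from an NPC1 promoter-driven luciferase reporter in stably transfected Huh7 cells was measured after 24 h compound treatment at 37 °C, followed by 10 min ambient incubation with luciferase detection reagent.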
SMN2 splice enh: enhancers of SMN2 splice variant expression; AID 1458; HEK293 SMN2-luciferase splicing reporter, luminescence, 30-36 h; Potency, µM (doses to about 46.1 µM), for inactives: at the highest dose activity change, positive = activation, most hits filed as activators; hit rate 2.8% among 210,000; note: % of control where 0% means no effect; nearly all actives have a fitted effect of over 55% in size
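HEK293 cells carry an SMN2 minigene-luciferase reporter in which exon 7 inclusion puts luciferase in frame. Cells were seeded at 2000 cells/well, attached for 10-12 hours, then exposed to compounds for 30-36 hours at 37C before ONE-Glo luminescence.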
An asterisk follows results filed as active; ? = inconclusive; . = no result shown; [ ] = remark or other dose. Calls come from the whole dose curve; as a rule, active = well fitted curve in the direction sought with a large enough effect; inconclusive = small, poorly fitted or top-dose-only effect, or another doubt; inactive = no such curve, though single readings can be large; an effect the other way counts as inactive or inconclusive. Potency is the fitted concentration of half-maximal effect.

SMILES	Rab9 prom act	ELG1 genotox	FLuc counter	KinaseGlo FLuc	NPC1 promoter act	SMN2 splice enh
Cc1ccnc2ccc(-c3nc4ccccc4o3)cc12	3.5µM*	?	5.4µM*	-13%	?	18µM*
CN1CCN(C(=O)COCc2cc(-c3ccc4c(c3)OCO4)on2)CC1	14%	9%	-18%	.	2%	.
O=C(Nc1ccc(Cl)cn1)c1cccc(S(=O)(=O)N2CCCC2)c1	12%	-8%	1%	.	2%	.
Cc1ccc(OCc2nc(-c3cccs3)no2)c([N+](=O)[O-])c1	0.25µM*	?	0.76µM*	-9%	0.4µM*	2.8µM*
COc1ccc(Br)cc1[C@H]1[C@@H]2C=CCC[C@@]2(C)C(=O)N1Cc1ccccc1	-13%	-12%	1%	.	0%	.
O=C(Nc1ccc2c(c1)OCO2)C1CCCN1C(=O)Nc1cccc(F)c1 (stereo not given)	13%	-3%	-2%	-1%	-3%	-4%
c1ccc2oc(-c3ccn[nH]3)cc2c1	3.2µM*	?	8.5µM*	.	2.8µM*	.
CCOC(=O)c1ccc2c(c1)nc(-c1ccccn1)n2CC	3.5µM*	?	1.5µM*	.	?	.
c1ccc(CCSc2nccn2-c2ccccc2)cc1	3.2µM*	?	3.4µM*	-1%	2.8µM*	20µM*
COC(=O)c1sccc1NC(=O)c1cc2c(s1)CCCC2	?	4%	8.5µM*	-11%	26%	8%
CCCCOc1cccc(C(=O)Nc2ccc(NC(=O)c3cccs3)cc2)c1	-5%	18%	-2%	.	-8%	.
O=C(NN1C(=O)/C(=C/c2cccs2)SC1=S)c1ccccc1	-4%	-1%	0%	3%	-2%	-6%
O=C(Nc1nc(-c2ccc(-c3ccccc3)cc2)cs1)C1=COCCO1	-6%	17%	?	-1%	-2%	-21%
C/C(N)=C(/C#N)C(=O)COC(=O)c1cc2c(s1)CCC(C)C2 (stereo not given)	-2%	?	17µM*	-1%	-2%	20%
Cc1cc(=O)[nH]c(N/N=C/c2ccc(OC(=O)c3cccnc3)cc2)n1	2%	2%	-1%	-6%	-4%	2%
CCOC(=O)COc1ccccc1C(=O)c1cnn(-c2ccccc2)c1	?	?	11µM*	.	?	.
CC(=O)Nc1sc(NC(=O)c2ccc(C)cc2)nc1-c1cccs1	-7%	7%	-14%	2%	-3%	11µM*
CC(C)(C)c1nnc(NC(=O)Nc2ccc(Cl)cc2)s1	?	-3%	-2%	.	?	.
O=C(O)c1cc(-c2cc3ccccc3o2)nn1-c1ccccc1	14%	5%	?	2%	-4%	13%
Nc1nnc(-c2ccc(Cl)cc2Cl)s1	?	?	12µM*	1%	25%	.
Cc1ccc(Nc2nc(-c3c(C)nc4ncccn34)cs2)cc1	-30%	18%	-21%	-8%	-14%	-2%
Nc1ccc(C(=O)Nc2ccc3nc(-c4cccnc4)[nH]c3c2)cc1	6%	2%	17µM*	-3%	-6%	13%
Cc1c(C)n(CCc2ccccc2)c2ncnc(NN)c12	-14%	-3%	-15%	.	-26%	.
Cc1nc(-c2noc(-c3ccccc3Cl)n2)c(C(F)(F)F)o1	29%	18%	15µM*	.	?	.
Cc1cc(C(=O)NNc2c(Cl)cccc2Cl)no1	1%	1%	0%	.	-2%	.
SMILES	Rab9 prom act	ELG1 genotox	FLuc counter	KinaseGlo FLuc	NPC1 promoter act	SMN2 splice enh
CCOC(=O)CSc1nnc(-c2ccccc2)c(-c2ccccc2)n1	-1%	-2%	-3%	.	-4%	.
O=C(c1ccco1)N1CCN(Cc2cc(=O)c(OCc3ccccc3F)co2)CC1	-2%	5%	1%	.	0%	.
CCOC(=O)N/N=C/c1cccc(Cl)c1Cl	23%	11%	21µM*	-1%	17%	?
CCOc1ccc(C(=O)N2CCC(c3ccncc3)CC2)cc1	.	.	1%	.	.	.
O=C(COC(=O)c1ccco1)c1ccc2ccccc2c1	9%	10%	2.4µM*	-2%	-2%	-15%
COc1ccc(-n2cnc3ccccc32)cc1	3%	-15%	?	1%	4%	-10%
COC(=O)c1cc(NC(=O)Cn2ncc3c2-c2ccccc2OC3)cc(C(=O)OC)c1	.	.	2%	.	.	-7%
O=C(/C=C/c1cccs1)Nc1ccc(S(=O)(=O)Nc2ncccn2)cc1	-6%	0%	-13%	.	-9%	.
O=C(Cc1ccccn1)c1ccc(Cl)cc1	2.8µM*	?	12µM*	.	?	.
COc1cccc(CNC(=O)c2ccc(C(=O)NCc3cccc(OC)c3)cc2)c1	-3%	?	3%	.	-1%	.
COCc1cc(C)nc2sc(C(=O)Nc3ccccc3F)c(N)c12	26%	15%	19µM*	.	23%	.
Cc1nn(C)c(Cl)c1/C=N/OC(=O)c1ccccc1	-2%	1%	12µM*	-2%	-3%	0%
CN(C)CCNC(=O)Cc1ccc(NC(=O)N2CCCCc3ccccc32)cc1	.	.	-2%	.	.	.
O=C(Nc1ncc2c(n1)-c1ccccc1CC2)c1cccs1	20%	1%	19µM*	0%	15%	-5%
COC(=O)CSc1nnc(SCc2ccc(Cl)cc2)s1	-4%	2%	17µM*	-11%	0%	-9%
CC(C)(C)C(=O)NC(=S)Nc1sc2c(c1C(N)=O)CCC2	?	28%	4.8µM*	0%	?	10µM*
N/C(=N\OC(=O)COc1ccc(Br)cc1Cl)c1ccncc1	3.5µM*	?	6.7µM*	2%	3.5µM*	11µM*
COc1ccc(/C=C/C(=O)NC(=S)Nc2ccccc2)cc1OC	-4%	?	-8%	.	-2%	.
CCOC(=O)c1ccccc1NC(=O)CSc1ncc2c(n1)-c1ccccc1N(CC)S2(=O)=O	.	.	3%	.	.	.
CCN(CC)S(=O)(=O)c1ccc(NC(=S)NC(=O)CC(C)C)cc1	1%	-2%	0%	0%	-5%	-9%
COc1ccccc1C(=O)Nc1nnc(SCC(=O)NCC2CCCO2)s1 (stereo not given)	3.5µM*	?	6µM*	.	1.4µM*	.
Cc1cc(C)nc(NS(=O)(=O)c2ccc(NC(=O)CSc3nc(-c4ccccc4)c(C#N)c(=O)[nH]3)cc2)n1	2%	6%	11µM*	2%	-2%	-20%
O=C(COn1nnc2ccccc21)NCC1CCCCC1	19%	13µM*	17µM*	-2%	18%	20%
COc1ccc(-c2noc(N3CCC(C(=O)N(C)c4cc(Cl)ccc4OC)CC3)n2)cc1	.	.	-8%	.	.	.
O=C(NCc1ccco1)c1cc(-c2cccnc2)nc2ccccc12	-8%	-2%	-5%	1%	-5%	-7%
COc1ccc(OCC(=O)Nc2ccc(-c3nc4cc(C)c(C)cc4o3)cc2)cc1	.	.	.	.	.	0.56µM*
